14 compounds from the supplement of paper PMC10646978 can be followed below.

± gives the standard deviation.

Conditions in all cases: modulator concentration 10 µM
In experiment [1] the test system is RAW-Dual (murine macrophage reporter line). The experiment can be described thus: NF-kB reporter (SEAP) activity fold change vs agonist alone; higher = enhanced NF-kB activity. The procedure, abridged:
(§1)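 Overnight stimulation with a PRR agonist followed pre-incubation for 1 hour at 37 °C with compound at 10 μM final. This was done in RAW-Dual murine macrophage reporter cells seeded at 50 000 per well in 384-well plates. NF-κB (SEAP, QUANTI-Blue absorbance at 620 nm) and IRF (Lucia luciferase, QUANTI-Luc luminescence) were read from the supernatant. Each reporter's fold change relative to the mean agonist-only control on the same plate was averaged over replicate plates.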

For experiment [2] the test system is unchanged. The experiment can be described thus: IRF reporter (Lucia luciferase) activity fold change vs agonist alone; higher = enhanced IRF activity. The essentials:
as §1

Experiment [3] has the same test system. The experiment can be described thus: viability score (confluency relative to resting cells, overnight) (fraction); higher = more viable, active = viable (0.7 or more). The essentials:
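Confluency was the readout: RAW-Dual macrophages were imaged with IncuCyte after an overnight exposure to compound at 10 μM final. IncuCyte software produced two masks over all imaged wells. The viability score expresses confluency against resting cells, and both masks had to exceed 70% of resting cells for a compound to meet the cutoff.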

Where [4] appears, read: agonist: CpG ODN 1826 0.5 ug/mL.

Regarding `Clc1ccccc1C=NNc1nc(-c2ccccc2)cc(-c2ccccc2)n1`, the NF-kB reporter is 1.15 ± 0.11 in experiment [1] (setting [4]), 1.1 ± 0.073 in experiment [1] (agonist: LPS 0.1 ug/mL) and 1.79 ± 0.07 in experiment [1] (agonist: MPLA […]). Also, the values for the IRF reporter in experiment [2] (agonist: 3'3'-cGAMP 10 ug/mL), in experiment [2] (agonist: LPS 0.1 ug/mL) and in experiment [2] (agonist: MPLA […]) were 1.2 ± 0.23, 1.04 ± 0.065 and 1.65 ± 0.29, respectively. For the same compound, the viability score in experiment [3] is 1 (active).

In the case of `CCCC1CCC(c2ccc(C(=O)NNC(=O)c3ccc(C4CCC(CCC)CC4)cc3)cc2)CC1` (stereo not drawn), the NF-kB reporter in experiment [1] (setting [4]) was determined as 0.984 ± 0.059; in experiment [1] (agonist: LPS 0.1 ug/mL), 1.01 ± 0.07; in experiment [1] (agonist: MPLA […]), 0.936 ± 0.059. Further, the IRF reporter in experiment [2] (agonist: 3'3'-cGAMP 10 ug/mL) worked out at 0.898 ± 0.035; in experiment [2] (agonist: LPS 0.1 ug/mL), 1.43 ± 0.11; in experiment [2] (agonist: MPLA […]), 1.13 ± 0.21. In addition, the viability score in experiment [3] is 1.01 (active).

Take `Cc1cccc(CCC(=O)N2CCCC(Oc3ccnc(C)n3)C2)c1` (stereo not drawn): the NF-kB reporter is 1.02 ± 0.09 in experiment [1] (setting [4]), 1.14 ± 0.11 in experiment [1] (agonist: LPS 0.1 ug/mL) and 1.06 ± 0.15 in experiment [1] (agonist: MPLA […]). For the same compound, the results for the IRF reporter in experiment [2] (agonist: 3'3'-cGAMP 10 ug/mL), in experiment [2] (agonist: LPS 0.1 ug/mL) and in experiment [2] (agonist: MPLA […]) were 0.731 ± 0.057, 1.19 ± 0.085 and 1.16 ± 0.24, respectively. Also, the viability score in experiment [3] is 0.963 (active).

For `COC(CNC(=O)CSc1ccc(F)cc1)c1ccc(C)s1` (stereo not drawn), the NF-kB reporter came out at 1.07 ± 0.33 in experiment [1] (setting [4]), 1.1 ± 0.067 in experiment [1] (agonist: LPS 0.1 ug/mL) and 1.05 ± 0.067 in experiment [1] (agonist: MPLA […]). The IRF reporter in experiment [2] (agonist: 3'3'-cGAMP 10 ug/mL) is 0.898 ± 0.03; in experiment [2] (agonist: LPS 0.1 ug/mL), 1.06 ± 0.16; in experiment [2] (agonist: MPLA […]), 1.11 ± 0.1. For the same compound, the viability score in experiment [3] is 0.985 (active).

Consider `O=C(CCC(=O)Nc1ccccc1)NN=Cc1ccc(Cl)cc1`, for which the figures for the NF-kB reporter in experiment [1] (setting [4]), in experiment [1] (agonist: LPS 0.1 ug/mL) and in experiment [1] (agonist: MPLA […]) were 1.01 ± 0.06, 0.993 ± 0.062 and 1 ± 0.08, respectively. Also, the IRF reporter in experiment [2] (agonist: 3'3'-cGAMP 10 ug/mL) came out at 0.98 ± 0.036; in experiment [2] (agonist: LPS 0.1 ug/mL) it was 1.48 ± 0.2; in experiment [2] (agonist: MPLA […]) it was 1.22 ± 0.13. For the same compound, the viability score in experiment [3] was 1 (active).

As to `CCN(CC)C(=O)/C(C#N)=C/c1cc(O)c(O)c([N+](=O)[O-])c1`, the NF-kB reporter worked out at 1.23 ± 0.23 in experiment [1] (setting [4]), 1.08 ± 0.45 in experiment [1] (agonist: LPS 0.1 ug/mL) and 0.864 ± 0.055 in experiment [1] (agonist: MPLA […]). Also, the IRF reporter in experiment [2] (agonist: 3'3'-cGAMP 10 ug/mL) was 0.905 ± 0.035; in experiment [2] (agonist: LPS 0.1 ug/mL), 1.22 ± 0.43; in experiment [2] (agonist: MPLA […]), 1.11 ± 0.095. Moreover, the viability score in experiment [3] was 0.992 (active).

Turning to `CN(Cc1cnc2nc(N)nc(N)c2n1)c1ccc(C(=O)N[C@@H](CCC(=O)O)C(=O)O)cc1`, the values for the NF-kB reporter in experiment [1] (setting [4]), in experiment [1] (agonist: LPS 0.1 ug/mL) and in experiment [1] (agonist: MPLA […]) were 0.668 ± 0.16, 0.862 ± 0.28 and 0.764 ± 0.045, respectively. Also, the results for the IRF reporter in experiment [2] (agonist: 3'3'-cGAMP 10 ug/mL), in experiment [2] (agonist: LPS 0.1 ug/mL) and in experiment [2] (agonist: MPLA […]) were 0.612 ± 0.049, 1.02 ± 0.35 and 0.993 ± 0.16, respectively. Besides, in experiment [3], the viability score was 0.574 (inactive).

Consider `CN(CCO)c1ccc2nonc2c1[N+](=O)[O-]`, for which the NF-kB reporter in experiment [1] (setting [4]) stood at 1.39 ± 0.085; in experiment [1] (agonist: LPS 0.1 ug/mL), 1.18 ± 0.11; in experiment [1] (agonist: MPLA […]), 1.33 ± 0.087. Also, the results for the IRF reporter in experiment [2] (agonist: 3'3'-cGAMP 10 ug/mL), in experiment [2] (agonist: LPS 0.1 ug/mL) and in experiment [2] (agonist: MPLA […]) were 0.886 ± 0.034, 1.28 ± 0.086 and 0.996 ± 0.088, respectively. Further, the viability score in experiment [3] was 1 (active).

Take `CCOC(=O)c1c(C)n(-c2ccccc2)c2ccc(NS(=O)(=O)c3ccccc3)cc12`: the NF-kB reporter in experiment [1] (setting [4]) came out at 0.959 ± 0.16; in experiment [1] (agonist: LPS 0.1 ug/mL) it was 0.95 ± 0.075; in experiment [1] (agonist: MPLA […]), 1.04 ± 0.087. The IRF reporter in experiment [2] (agonist: 3'3'-cGAMP 10 ug/mL) was 0.932 ± 0.029; in experiment [2] (agonist: LPS 0.1 ug/mL), 1.05 ± 0.13; in experiment [2] (agonist: MPLA […]), 1.21 ± 0.17. Moreover, in experiment [3], the viability score is 0.808 (active).

Consider `CC1(C)CC(=O)c2sc(NC(=O)c3ccccc3)nc2C1`, for which the NF-kB reporter in experiment [1] (setting [4]) came to 1.05 ± 0.078; in experiment [1] (agonist: LPS 0.1 ug/mL) it was 1.08 ± 0.12; in experiment [1] (agonist: MPLA […]), 1 ± 0.036. In addition, the IRF reporter in experiment [2] (agonist: 3'3'-cGAMP 10 ug/mL) is 0.807 ± 0.048; in experiment [2] (agonist: LPS 0.1 ug/mL) it was 1 ± 0.13; in experiment [2] (agonist: MPLA […]) it was 1.02 ± 0.12. Further, the viability score in experiment [3] was 1 (active).

For the compound `CC1CCC2C(C)(CO)C(O)CCC2(C)C12CCC(CO)(CCO)O2` (stereo not drawn), the NF-kB reporter in experiment [1] (setting [4]) came out at 0.983 ± 0.073; in experiment [1] (agonist: LPS 0.1 ug/mL), 0.945 ± 0.049; in experiment [1] (agonist: MPLA […]), 1.02 ± 0.033. The IRF reporter in experiment [2] (agonist: 3'3'-cGAMP 10 ug/mL) turned out to be 0.99 ± 0.11; in experiment [2] (agonist: LPS 0.1 ug/mL), 0.949 ± 0.048; in experiment [2] (agonist: MPLA […]) it was 0.952 ± 0.076. The viability score in experiment [3] was 1 (active).

For the compound `Cc1cc(C)n2nc(C(=O)NN=Cc3ccc(N(C)C)cc3)nc2n1`, the NF-kB reporter amounted to 1.1 ± 0.069 in experiment [1] (setting [4]), 1.09 ± 0.067 in experiment [1] (agonist: LPS 0.1 ug/mL) and 0.934 ± 0.084 in experiment [1] (agonist: MPLA […]). The results for the IRF reporter in experiment [2] (agonist: 3'3'-cGAMP 10 ug/mL), in experiment [2] (agonist: LPS 0.1 ug/mL) and in experiment [2] (agonist: MPLA […]) were 0.996 ± 0.033, 1.37 ± 0.11 and 1.3 ± 0.25, respectively. In experiment [3], the viability score was 1.01 (active).

Regarding `C=CCNC(=O)COc1ccccc1C`, the NF-kB reporter in experiment [1] (setting [4]) was 0.782 ± 0.073; in experiment [1] (agonist: LPS 0.1 ug/mL), 0.887 ± 0.042; in experiment [1] (agonist: MPLA […]), 0.985 ± 0.086. In addition, the IRF reporter in experiment [2] (agonist: 3'3'-cGAMP 10 ug/mL) turned out to be 1.05 ± 0.048; in experiment [2] (agonist: LPS 0.1 ug/mL) it was 1.36 ± 0.082; in experiment [2] (agonist: MPLA […]), 1.48 ± 0.16. The viability score in experiment [3] was 1 (active).

`Cc1cccc(N=c2scc(-c3ccc([N+](=O)[O-])cc3)n2-c2cccc(C)c2C)c1C`: the results for the NF-kB reporter in experiment [1] (setting [4]), in experiment [1] (agonist: LPS 0.1 ug/mL) and in experiment [1] (agonist: MPLA […]) were 0.863 ± 0.065, 1.04 ± 0.078 and 0.906 ± 0.054, respectively. Moreover, the results for the IRF reporter in experiment [2] (agonist: 3'3'-cGAMP 10 ug/mL), in experiment [2] (agonist: LPS 0.1 ug/mL) and in experiment [2] (agonist: MPLA […]) were 0.864 ± 0.029, 1.37 ± 0.088 and 1.11 ± 0.16, respectively. Besides, in experiment [3], the viability score was 1 (active).
